Laboratory results as given in PubChem BioAssay AID2073 (Sanford-Burnham Center for Chemical Genomics, 2009).
The whole screen tested about 290,000 compounds, of which about 570 (0.2%) were called active. Another 1% or so got no clear call; they are omitted. Rule as the data show it: active = inhibition mostly above about 51% (no sharp cut-off); inconclusive = no clear call, values can overlap the other calls; inactive = mostly below about 53%. The list comes from a sample in which actives are over-represented; it also holds similar structures and randomly drawn compounds.

Molecular target: Voltage-dependent N-type calcium channel subunit alpha-1B (Homo sapiens) (UniProt Q00975)
Sequence (Q00975 whole entry, looked up): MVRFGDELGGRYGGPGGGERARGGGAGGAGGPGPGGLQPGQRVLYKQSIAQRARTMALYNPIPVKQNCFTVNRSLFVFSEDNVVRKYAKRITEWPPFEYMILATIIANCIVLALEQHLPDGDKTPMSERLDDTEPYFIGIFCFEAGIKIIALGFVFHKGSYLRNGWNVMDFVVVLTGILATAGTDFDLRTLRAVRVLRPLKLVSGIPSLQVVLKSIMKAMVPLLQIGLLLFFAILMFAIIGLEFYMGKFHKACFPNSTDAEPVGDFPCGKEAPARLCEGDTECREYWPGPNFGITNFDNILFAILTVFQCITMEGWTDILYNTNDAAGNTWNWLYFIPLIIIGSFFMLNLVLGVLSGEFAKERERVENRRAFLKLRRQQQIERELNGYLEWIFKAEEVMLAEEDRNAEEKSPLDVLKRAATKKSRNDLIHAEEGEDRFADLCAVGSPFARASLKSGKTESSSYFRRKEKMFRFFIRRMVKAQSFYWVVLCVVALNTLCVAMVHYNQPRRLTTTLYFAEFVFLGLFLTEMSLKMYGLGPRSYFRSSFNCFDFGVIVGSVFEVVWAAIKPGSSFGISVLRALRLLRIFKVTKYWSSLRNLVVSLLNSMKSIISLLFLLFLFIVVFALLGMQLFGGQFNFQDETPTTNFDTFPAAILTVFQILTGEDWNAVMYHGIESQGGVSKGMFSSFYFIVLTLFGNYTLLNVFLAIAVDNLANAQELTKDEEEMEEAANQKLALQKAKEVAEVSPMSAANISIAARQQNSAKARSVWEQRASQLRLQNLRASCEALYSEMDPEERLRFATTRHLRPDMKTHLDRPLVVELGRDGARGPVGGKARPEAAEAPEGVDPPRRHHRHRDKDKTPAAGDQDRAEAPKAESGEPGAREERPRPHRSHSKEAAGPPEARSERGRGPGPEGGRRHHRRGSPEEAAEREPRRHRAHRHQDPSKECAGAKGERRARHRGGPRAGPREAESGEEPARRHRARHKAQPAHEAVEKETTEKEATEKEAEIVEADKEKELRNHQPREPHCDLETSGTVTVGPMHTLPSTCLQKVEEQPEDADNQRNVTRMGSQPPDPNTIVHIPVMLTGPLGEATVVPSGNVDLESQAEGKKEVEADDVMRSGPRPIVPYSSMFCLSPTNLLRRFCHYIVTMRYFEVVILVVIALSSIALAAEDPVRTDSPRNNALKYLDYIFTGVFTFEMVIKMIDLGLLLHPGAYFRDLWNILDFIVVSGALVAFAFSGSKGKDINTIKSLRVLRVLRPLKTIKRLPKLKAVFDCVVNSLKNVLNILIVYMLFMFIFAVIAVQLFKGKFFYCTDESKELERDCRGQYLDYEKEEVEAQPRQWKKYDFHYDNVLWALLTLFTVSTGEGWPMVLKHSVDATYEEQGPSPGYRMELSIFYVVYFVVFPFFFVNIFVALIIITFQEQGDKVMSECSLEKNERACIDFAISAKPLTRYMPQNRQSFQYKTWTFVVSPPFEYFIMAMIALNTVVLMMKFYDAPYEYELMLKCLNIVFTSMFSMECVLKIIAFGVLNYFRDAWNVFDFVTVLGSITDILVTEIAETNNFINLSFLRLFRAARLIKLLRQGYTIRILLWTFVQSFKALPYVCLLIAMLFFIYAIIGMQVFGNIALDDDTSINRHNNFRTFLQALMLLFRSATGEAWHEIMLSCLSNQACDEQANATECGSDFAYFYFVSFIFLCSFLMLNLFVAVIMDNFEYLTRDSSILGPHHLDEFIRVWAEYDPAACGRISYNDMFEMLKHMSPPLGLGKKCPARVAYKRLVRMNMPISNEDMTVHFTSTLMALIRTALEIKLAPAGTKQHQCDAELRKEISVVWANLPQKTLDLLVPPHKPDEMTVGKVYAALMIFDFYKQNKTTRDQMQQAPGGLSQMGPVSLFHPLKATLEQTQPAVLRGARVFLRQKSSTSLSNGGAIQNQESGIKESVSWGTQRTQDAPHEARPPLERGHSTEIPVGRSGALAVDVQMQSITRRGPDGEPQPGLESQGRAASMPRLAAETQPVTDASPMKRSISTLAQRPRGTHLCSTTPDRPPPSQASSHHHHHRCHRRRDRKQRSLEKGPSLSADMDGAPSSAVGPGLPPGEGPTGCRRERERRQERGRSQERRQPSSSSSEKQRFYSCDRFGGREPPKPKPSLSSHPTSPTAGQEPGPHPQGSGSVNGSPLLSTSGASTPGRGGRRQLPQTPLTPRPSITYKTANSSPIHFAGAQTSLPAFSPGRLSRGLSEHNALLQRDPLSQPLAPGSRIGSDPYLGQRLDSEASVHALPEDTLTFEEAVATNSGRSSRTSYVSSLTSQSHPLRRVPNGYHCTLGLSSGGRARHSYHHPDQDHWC
Assay: inhibitors of Mint1-CaV2.2 protein interaction, biochemical, HTRF (AID 2073)
Details: at 20 µM, stronger effect = higher value
[1] = measured here: average of repeat tests

SMILES	inhibition	inhibition [1]
O=c1cc(O)c2sc(Nc3ccc(F)cc3)nc2[nH]1	63.2% (active)	–
O=C1c2ccccc2C(=O)N1c1ccc(-c2nc3ccccc3o2)cc1	67.9% (active)	–
CCOC(=O)c1ccc(N=c2scc(C)n2CC)cc1	3.7% (inactive)	–
Cc1ccc(C(=O)c2ccccc2C(=O)OCC(=O)NC(C)(C)C)cc1	-3.7% (inactive)	–
CCn1c(C)c(CS(=O)(=O)c2ccccc2)[nH]c1=O	73.9% (active)	–
Cc1ccc(OCC(=O)N/N=C/C=C/c2ccco2)cc1	53.6% (inactive)	27.1%
NNC(=O)c1oc2nc(-c3ccccc3)cc(-c3ccccc3)c2c1N	18.4% (inactive)	–
O=C(/C=C/c1cccs1)Nc1nc(-c2ccccc2)cs1	10% (inactive)	–
O=C(O)C1CCC(N2C(=O)c3cccc([N+](=O)[O-])c3C2=O)CC1 (stereo unspecified)	5.9% (inactive)	–
COC(=O)C1=C(C)N(CCCC(=O)O)C(=O)NC1c1ccc(-c2ccccc2)cc1 (stereo unspecified)	-4.2% (inactive)	–
Cc1ccccc1NC(=O)c1c(C)[nH]c(=S)c(C#N)c1-c1ccco1	50.9% (active)	–
Cc1nc2ccc(S(=O)(=O)NCC(=O)NCc3ccc4c(c3)OCO4)cc2s1	15.2% (inactive)	–
CN1/C(=C/C(=O)C2CC2)C(C)(C)c2ccccc21	3.3% (inactive)	–
Nc1c(C(=O)N/N=C/c2ccccc2Cl)oc2nc(-c3ccccc3)cc(-c3ccco3)c12	45.6% (inactive)	–
Nc1ccc2nc(-c3cccc(-c4nc5ccc(N)cc5[nH]4)c3)[nH]c2c1	46.7% (inactive)	–
COc1ccc2oc(=Nc3ccccc3)c(-c3nc4ccccc4[nH]3)cc2c1	37.9% (inactive)	–
Nc1nc(O)c(N=Nc2ccc(S(N)(=O)=O)cc2)c(=O)[nH]1	50% (active)	–
Cc1ccc(N=CC=C2OC(C)(C)C(C)(C)O2)cc1	1.3% (inactive)	–
COc1ccc(/C=C2\SC(N3CCCCC3)=NC2=O)cc1	3.8% (inactive)	–
COC(=O)c1ccccc1NC(=O)CN1CCC(NC(=O)c2ccc(C)cc2)CC1	-3.1% (inactive)	–
NC(=O)c1ccc2nc(-c3ccccc3)c(-c3ccccc3)nc2c1	4.7% (inactive)	–
O=C(/C=C/c1ccccc1)Nc1nc(-c2ccncc2)cs1	54.1% (active)	–
CCCOC(=O)/C(=C\C=C\c1ccccc1)NC(=O)c1ccccc1	-6.3% (inactive)	–
Cc1nc2cc(NC(=O)N3CCN(c4ccccn4)CC3)ccc2o1	0% (inactive)	–
NS(=O)(=O)c1ccc(NC(=O)COC(=O)c2cnccn2)cc1	51.2% (active)	–
Cc1ccc(/C=C/c2nc3ccccc3[nH]2)o1	44.8% (inactive)	–
Cc1cc(C)c(NC(=S)N(Cc2cccnc2)Cc2ccco2)c(C)c1	0.6% (inactive)	–
Cc1ccc2c(COC(=O)c3ccc(NC(=O)CC#N)cc3)cc(=O)oc2c1C	57.8% (inactive)	36.4%
COc1ccc(OC)c(NC(=O)c2c(NC(=O)CCC(=O)O)sc3c2CCCCC3)c1	65.1% (active)	–
